We go through 4 compounds from PubChem BioAssay (EPA / NIEHS).

Common to all, as to details: mRNA level, 48 h; actives raise or lower the signal
Read-out in test [1]: Insulin Like Growth Factor 1 (IGF1), IGF1 (gene 3479)
Put plainly: LTEA_HepaRG_IGF1: Life Technologies and Expression Analysis (LTEA) Assay for Insulin Like Growth Factor 1 (IGF1) using HepaRG (AID 2283506). Put shortly:
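Endpoint: IGF1 mRNA change by qRT-PCR, housekeeping-normalized, fitted bidirectionally relative to 0.5% DMSO vehicle. Human HepaRG cells were treated 48 h in serum-free induction medium, eight half-log concentrations topping at 100 uM.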

Read-out in test [2]: Intercellular Adhesion Molecule 1 (ICAM1), ICAM1 (gene 3383)
The test is described as follows: LTEA_HepaRG_ICAM1: Life Technologies and Expression Analysis (LTEA) Assay for Intercellular Adhesion Molecule 1 (ICAM1) using HepaRG (AID 2283507). The method in brief:
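Readout is qRT-PCR mRNA level, normalized to three housekeeping genes and fitted bidirectionally against 0.5% DMSO vehicle. Human HepaRG cultures received compound for 48 h, top concentration 100 uM with half-log dilutions.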

Read-out in test [3]: Insulin-like growth factor-binding protein 1 (IGFBP1), IGFBP1 (gene 3484)
The test is described as follows: LTEA_HepaRG_IGFBP1: Life Technologies and Expression Analysis (LTEA) Assay for Insulin-like growth factor-binding protein 1 (IGFBP1) using HepaRG (AID 2283508). Put shortly:
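Thawed HepaRG cells are plated for 48 h, switched to serum-free induction medium, then dosed in duplicate for another 48 h (100 uM top, half-log steps). Lysates in RLT go to qRT-PCR, and gain or loss of signal is fitted relative to vehicle.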

Read-out in test [4]: Interleukin 6 Receptor (IL6R), IL6R (gene 3570)
Put plainly: LTEA_HepaRG_IL6R: Life Technologies and Expression Analysis (LTEA) Assay for Interleukin 6 Receptor (IL6R) using HepaRG (AID 2283510). Put shortly: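 In this HepaRG screen, test chemicals act on cells for 48 h at up to 100 uM (eight half-log points, duplicate wells). IL6R expression is quantified by qRT-PCR after normalization to ACTB, GAPDH and POLR2A, with DMSO as baseline.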

Read-out in test [5]: Potassium channel subfamily K member 1 (KCNK1), KCNK1 (gene 3775)
The test is described as follows: LTEA_HepaRG_KCNK1: Life Technologies and Expression Analysis (LTEA) Assay for Potassium channel subfamily K member 1 (KCNK1) using HepaRG (AID 2283511). Put shortly:
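Human HepaRG cultures receive test chemicals for 48 h in 0.5% DMSO, top concentration 100 uM with half-log dilutions. Induction or suppression of KCNK1 mRNA relative to DMSO is derived by bidirectional fitting of qRT-PCR data.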

Read-out in test [6]: Keratin 19 (KRT19), KRT19 (gene 3880)
The test is described as follows: LTEA_HepaRG_KRT19: Life Technologies and Expression Analysis (LTEA) Assay for Keratin 19 (KRT19) using HepaRG (AID 2283512). The method in brief: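 KRT19 transcript levels, measured by Fluidigm qRT-PCR against three housekeeping genes, are fitted for gain or loss of signal relative to DMSO. Human HepaRG cells receive test chemicals (top 100 uM, half-log steps, 0.5% DMSO) for 48 hours.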

Read-out in test [7]: JUN Transcription Factor, JUN (gene 3725)
Put plainly: LTEA_HepaRG_JUN: Life Technologies and Expression Analysis (LTEA) Assay for JUN Transcription Factor using HepaRG (AID 2283513). Put shortly: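 Gene-expression endpoint: JUN mRNA (qRT-PCR, normalized to three reference genes) in HepaRG cultures treated 48 h with chemicals, duplicate wells, 100 uM maximum with half-log dilutions; bidirectional fitting relative to 0.5% DMSO.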

Read-out in test [8]: Lipase C (LIPC), LIPC (gene 3990)
The test is described as follows: LTEA_HepaRG_LIPC: Life Technologies and Expression Analysis (LTEA) Assay for Lipase C (LIPC) using HepaRG (AID 2283514). Put shortly:
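In this multiplexed gene-expression screen, human HepaRG cultures received test chemicals for 48 h across eight concentrations with 100 uM highest, in duplicate. Values reflect LIPC mRNA induction or suppression versus DMSO vehicle, from normalized qRT-PCR.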

Read-out in test [9]: Lipoprotein lipase (LPL), LPL (gene 4023)
Put plainly: LTEA_HepaRG_LPL: Life Technologies and Expression Analysis (LTEA) Assay for Lipoprotein lipase (LPL) using HepaRG (AID 2283515). Put shortly:
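Concentration-response testing used half-log steps from 100 uM in 0.5% DMSO on human HepaRG cells, 48 h, duplicate wells. Phenobarbital 1 mM served as induction control; LPL mRNA was normalized to ACTB, GAPDH, POLR2A.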

Read-out in test [10]: MicroRNA 122 (MIR122), gene 406906
The test is described as follows: LTEA_HepaRG_MIR122: Life Technologies and Expression Analysis (LTEA) Assay for MicroRNA 122 (MIR122) using HepaRG (AID 2283516). Also: the transcript read is the microRNA miR-122. The method in brief: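 Changes in transcript abundance, up or down relative to 0.5% DMSO vehicle, were scored after 48 h chemical treatment of HepaRG cells (maximum 100 uM). Quantification used TaqMan qRT-PCR normalized to housekeeping genes.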

Read-out in test [11]: matrix metalloproteinase-10 (MMP10), MMP10 (gene 4319)
The test is described as follows: LTEA_HepaRG_MMP10: Life Technologies and Expression Analysis (LTEA) Assay for matrix metalloproteinase-10 (MMP10) using HepaRG (AID 2283517). The method in brief:
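In differentiated HepaRG cultures kept in 0.5% DMSO, test chemicals act for 48 h over an eight-point range with a top dose of 100 uM. Expression is then quantified by TaqMan RT-PCR against ACTB, GAPDH and POLR2A.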

Read-out in test [12]: MYC, MYC (gene 4609)
Put plainly: LTEA_HepaRG_MYC: Life Technologies and Expression Analysis (LTEA) Assay for MYC using HepaRG (AID 2283518). The method in brief: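 HepaRG, ~100,000 cells/well, collagen I; 48 h plating; serum-free induction medium; 48 h dosing, duplicate, 100 uM top, half-log, 0.5% DMSO; total RNA → qRT-PCR MYC; gain/loss fit vs DMSO.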

Read-out in test [13]: matrix metalloproteinase-3 (MMP3), MMP3 (gene 4314)
The test is described as follows: LTEA_HepaRG_MMP3: Life Technologies and Expression Analysis (LTEA) Assay for matrix metalloproteinase-3 (MMP3) using HepaRG (AID 2283519). The method in brief: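 Human liver HepaRG cultures received chemicals (top concentration 100 uM, 0.5% DMSO) for 48 h in duplicate. MMP3 mRNA induction or loss was then assessed via TaqMan qRT-PCR with housekeeping-gene normalisation.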

Read-out in test [14]: Paternally Expressed 10 (PEG10), PEG10 (gene 23089)
The test is described as follows: LTEA_HepaRG_PEG10: Life Technologies and Expression Analysis (LTEA) Assay for Paternally Expressed 10 (PEG10) using HepaRG (AID 2283520). Put shortly:
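After 48 h exposure of differentiated HepaRG cells (0.5% DMSO vehicle, eight concentrations up to 100 uM, duplicates), PEG10 mRNA was measured by TaqMan qRT-PCR. Values were normalised to endogenous control genes and analysed bidirectionally against vehicle.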

Read-out in test [15]: Nuclear factor NF-kappa-B p105 subunit (Homo sapiens) (UniProt P19838)
Put plainly: LTEA_HepaRG_NFKB1: Life Technologies and Expression Analysis (LTEA) Assay for Nuclear Factor Kappa B Subunit 1 (NFKB1) using HepaRG (AID 2283521).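 Also: differentiated human HepaRG liver cells in serum-free induction medium; TaqMan qRT-PCR transcript normalised to ACTB GAPDH and POLR2A housekeeping genes.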 Put shortly: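 HepaRG, 48 h exposure; 8-pt half-log series from 100 uM in 0.5% DMSO; duplicates. Readout: NFKB1 mRNA by qRT-PCR (Fluidigm arrays), housekeeping-normalized. Gain/loss fit vs DMSO baseline.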

Read-out in test [16]: Protein phosphatase 2A (PPP2R4), PTPA (gene 5524)
Put plainly: LTEA_HepaRG_PPP2R4: Life Technologies and Expression Analysis (LTEA) Assay for Protein phosphatase 2A (PPP2R4) using HepaRG (AID 2283522). Put shortly: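 Using HepaRG cultures maintained in 0.5% DMSO, chemicals are tested 48 h at up to 100 uM in duplicate. Induction or suppression of PPP2R4 mRNA, measured by qRT-PCR, is fitted bidirectionally against the vehicle baseline.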

Read-out in test [17]: Phosphatase and tensin (PTEN), PTEN (gene 5728)
Put plainly: LTEA_HepaRG_PTEN: Life Technologies and Expression Analysis (LTEA) Assay for Phosphatase and tensin (PTEN) using HepaRG (AID 2283523). Put shortly:
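Expression of PTEN is quantified in the human liver line HepaRG following two days of dosing (top concentration 100 uM, half-log dilutions, 0.5% DMSO). Values derive from bidirectional curve fitting relative to DMSO controls.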

Read-out in test [18]: solute carrier (SLC22A1), SLC22A1 (gene 6580)
Put plainly: LTEA_HepaRG_SLC22A1: Life Technologies and Expression Analysis (LTEA) Assay for solute carrier (SLC22A1) using HepaRG (AID 2283524).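 As to AC50: differentiated human HepaRG liver cells in serum-free induction medium; TaqMan qRT-PCR normalized to ACTB GAPDH and POLR2A housekeeping genes.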 The method in brief:
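Transcript induction or suppression of SLC22A1 in human HepaRG cultures is scored after 48 h chemical treatment, with DMSO (0.5%) as baseline for bidirectional fitting. Concentrations span eight half-log points topping at 100 uM.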

Read-out in test [19]: Pyruvate Dehydrogenase Kinase 4 (PDK4), PDK4 (gene 5166)
The test is described as follows: LTEA_HepaRG_PDK4: Life Technologies and Expression Analysis (LTEA) Assay for Pyruvate Dehydrogenase Kinase 4 (PDK4) using HepaRG (AID 2283525). The method in brief:
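Eight-point, half-log concentration series (max 100 uM, 0.5% DMSO) applied to differentiated HepaRG cells for 48 h in duplicate. Endpoint: PDK4 mRNA induction or repression by qRT-PCR against DMSO baseline.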

Read-out in test [20]: Interleukin 6 (IL6), IL6 (gene 3569)
Put plainly: LTEA_HepaRG_IL6: Life Technologies and Expression Analysis (LTEA) Assay for Interleukin 6 (IL6) using HepaRG (AID 2283509). Put shortly: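 Changes in IL6 mRNA, up or down relative to 0.5% DMSO controls, were derived from concentration-response curves in human HepaRG cells treated for 48 h at up to 100 uM, with ACTB, GAPDH and POLR2A as normalizers.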

Activity calls are given as the source filed them. The calls were made as follows: active = hit-call score of the fitted dose curve at least 0.9, where 1 is the maximum; inactive = score below 0.9.

Sequence of Nuclear factor NF-kappa-B p105 subunit (Homo sapiens) (P19838 whole entry, looked up): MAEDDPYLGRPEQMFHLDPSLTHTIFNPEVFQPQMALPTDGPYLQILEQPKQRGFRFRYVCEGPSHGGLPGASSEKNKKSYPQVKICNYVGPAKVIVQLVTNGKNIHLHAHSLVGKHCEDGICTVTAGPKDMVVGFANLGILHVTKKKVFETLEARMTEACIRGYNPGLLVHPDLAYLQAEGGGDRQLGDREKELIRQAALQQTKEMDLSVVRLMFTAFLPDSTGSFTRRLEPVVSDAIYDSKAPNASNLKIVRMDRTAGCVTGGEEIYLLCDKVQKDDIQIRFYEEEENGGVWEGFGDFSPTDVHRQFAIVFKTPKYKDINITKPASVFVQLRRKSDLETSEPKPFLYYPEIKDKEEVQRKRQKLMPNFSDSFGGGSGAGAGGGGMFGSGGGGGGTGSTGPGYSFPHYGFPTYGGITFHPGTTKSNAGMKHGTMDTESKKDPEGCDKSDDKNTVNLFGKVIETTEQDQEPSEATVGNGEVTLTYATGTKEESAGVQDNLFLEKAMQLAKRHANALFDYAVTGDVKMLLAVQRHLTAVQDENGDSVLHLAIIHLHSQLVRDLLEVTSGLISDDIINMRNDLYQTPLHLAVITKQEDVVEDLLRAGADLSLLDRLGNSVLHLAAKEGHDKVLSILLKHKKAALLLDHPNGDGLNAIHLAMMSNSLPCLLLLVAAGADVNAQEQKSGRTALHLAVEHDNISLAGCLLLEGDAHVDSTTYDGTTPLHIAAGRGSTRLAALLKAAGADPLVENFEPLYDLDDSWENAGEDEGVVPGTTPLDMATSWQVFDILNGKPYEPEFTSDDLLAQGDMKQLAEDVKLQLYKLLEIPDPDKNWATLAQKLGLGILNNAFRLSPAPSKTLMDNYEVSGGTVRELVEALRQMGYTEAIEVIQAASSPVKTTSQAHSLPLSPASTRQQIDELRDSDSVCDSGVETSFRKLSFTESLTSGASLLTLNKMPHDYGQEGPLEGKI

For orientation: AC50 means the concentration giving half of the maximal activity seen. As for `CCN(C(=O)c1cc(C)cc(OC[C@H](C)Nc2ccncc2)c1)C(C)C`, the concentration at half-maximal activity (AC50) is 33.8 µM (active) in test [1]; 19.3 µM (active) in [6]; 33.8 µM (active) in [8]; 33.8 µM (active) in [9]; 33.8 µM (active) in test [10]; 33.8 µM (active) in test [11]. For the same compound, the values for the AC50 in [18] and in test [19] were 33.8 µM (active) and 53.7 µM (active), respectively. Also, the compound was called inactive in test [2], in [3], in test [4], in test [5], in test [7] and in test [12]. The compound was classed as inactive in test [13], in [14], in test [15], in test [16] and in test [17].

Take `CC[C@H](C)C(=O)O[C@H]1C[C@@H](C)C=C2C=C[C@H](C)[C@H](CC[C@@H]3C[C@@H](O)CC(=O)O3)[C@H]21`: the call in test [1], in test [2], in test [3], in test [20], in test [4] and in test [7] was inactive. Besides, the result in test [8], in test [9], in [10], in test [11], in test [12] and in test [13] was inactive. The call in test [14], in [15], in test [16], in test [17] and in test [18] was inactive. For the same compound, in [19], the AC50 was 16.9 µM (active).

For the compound `CCCC(=O)OCC`, the compound was called inactive in test [1], in [2], in [3], in [20], in test [4] and in test [5]. The call in [8], in test [9], in test [10], in test [11], in test [12] and in test [14] was inactive. The call in [16], in test [17] and in test [18] was inactive.

As to `CCCCCCc1ccc(O)cc1O`, the result in test [1], in [2], in test [3], in test [20], in test [4] and in test [5] was inactive. For the same compound, the call in [7], in test [8], in test [9], in test [10], in test [11] and in test [12] was inactive. Besides, the compound was classed as inactive in [13], in test [14], in test [16], in [17] and in test [18].
